High-throughput results as filed in PubChem.
This is a sample that favours compounds with a hit; in the whole collection about 12% have one here.
HP1b chromo inh: blocks HP1-beta chromodomain binding to methylated histone tails; AlphaScreen HP1-beta / biotin-H3K9me3 peptide binding; Potency, µM (top dose mostly 114 µM), without a hit: at the top dose activity change, negative = inhibition, most hits filed as inhibitors; actives 0.56% (n = 390,000); P83916; note: nearly all actives have a fitted effect of over 70% in size
Target sequence (P83916 whole entry, looked up): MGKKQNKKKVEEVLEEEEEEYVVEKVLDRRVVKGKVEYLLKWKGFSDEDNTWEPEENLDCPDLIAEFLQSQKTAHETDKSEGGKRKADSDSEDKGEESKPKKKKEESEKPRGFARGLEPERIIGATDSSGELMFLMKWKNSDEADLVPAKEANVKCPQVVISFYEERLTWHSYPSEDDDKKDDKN
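HP1-beta protein (50 nM final) preincubated 30 min at room temperature with biotinylated H3(1-18)K9me3 peptide (50 nM) in PBS pH 7.4, 0.01% Tween-20, then compound added for 30 min. AlphaScreen streptavidin donor/nickel chelate acceptor beads (10 ug/mL final), 30 min dark, luminescence read.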
JMJD2A Tudor: inhibitors of human JMJD2A Tudor domain; O75164; Potency, µM (series often up to 114 µM), inactives show top-dose activity change, negative = inhibition, hits mostly inhibitors; AlphaScreen JMJD2A-Tudor / H3K4me3 peptide binding; actives 4.4% (n = 390,000); AID 504339; note: % is set by controls: 0 for no effect and ±100 for the full control effect; nearly all actives have a fitted effect of over 50% in size
Sfp PPTase inh: Sfp phosphopantetheinyl transferase inhibition; Q9F4F7; Biochemical Sfp PPTase activity, qHTS; Potency, µM, for inactives: largest response in the series, negative = inhibition, usual class: inhibitors; actives 3.5% (n = 310,000); AID 1490;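 note: the enzyme is Sfp with the accession as filed and its product quenches rhodamine fluorescence; 0% = enzyme reaction without inhibitor and -100% = no enzyme wells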
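Reaction rates are the 30-min fluorescence difference (ex 525, em 598 nm) in wells containing 15 nM Sfp, 5 uM rhodamine-CoA and 12.5 uM BHQ-2-YbbR at pH 7.6 with 10 mM MgCl2.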
BAZ2B block: inhibitors of human BAZ2B bromodomain; Potency, µM (doses to about 114 µM), for the others: top-dose activity change, negative = inhibition, most hits filed as inhibitors; AlphaScreen BAZ2B-H3K14Ac peptide displacement; Q9UIF8; actives 4.4% (n = 360,000); note: % is set by controls: 0 for no effect and ±100 for the full control effect; nearly all actives have a fitted effect of over 60% in size
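BAZ2B (50 nM) with biotin-H3(5-23)K14Ac peptide (50 nM) in PBS pH 7.4, 0.01% Tween-20, preformed 30 min, then compound 30 min at room temperature; top concentration 110uM. AlphaScreen streptavidin donor/nickel chelate acceptor beads (10 ug/mL final), 20 min dark, signal read.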
G9a block: inhibitors of human histone lysine methyltransferase G9a. Q96KQ7. G9a H3K9 monomethylation, AlphaScreen, 2 h. Potency, µM (highest dose often 102 µM), inactives show at the highest dose activity, negative = inhibition, hits mostly inhibitors. actives 8.8% (n = 350,000); note: % is set by controls: 0 for no effect and ±100 for the full control effect; nearly all actives have a fitted effect of over 75% in size
Target sequence (Q96KQ7 913-1193 limits assumed): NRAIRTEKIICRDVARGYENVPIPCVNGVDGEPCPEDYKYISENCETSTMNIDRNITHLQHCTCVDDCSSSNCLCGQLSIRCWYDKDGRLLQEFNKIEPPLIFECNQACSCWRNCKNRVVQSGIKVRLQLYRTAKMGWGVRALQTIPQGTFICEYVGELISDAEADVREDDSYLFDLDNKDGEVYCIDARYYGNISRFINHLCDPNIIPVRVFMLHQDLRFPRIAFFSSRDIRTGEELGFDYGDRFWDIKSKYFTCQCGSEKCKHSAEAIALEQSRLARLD
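Methyltransferase reactions run at room temperature for 2 h (20 nM enzyme, 500 nM biotin-H3K9 peptide, 20 uM SAM) after a 15 min compound preincubation; product detected by AlphaScreen beads and anti-H3K9me1 antibody.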
* = called active by the depositor; [ ] = remark or other dose. Calls come from the whole dose curve; as a rule, active = well fitted curve in the direction sought with a large enough effect; inconclusive = small, poorly fitted or top-dose-only effect, or another doubt; inactive = no such curve, though single readings can be large; an effect the other way counts as inactive or inconclusive. Potency is the fitted concentration of half-maximal effect.

What do the screens show for `Cc1onc(-c2ccccc2)c1C(=O)NCc1ccco1`?
HP1b chromo inh: 22%; JMJD2A Tudor: -11%; Sfp PPTase inh: inconclusive; BAZ2B block: 8%; G9a block: 50µM*

How did Cc1ccc2c(c1)NC(=O)C(CC(=O)NCCCN1CCN(c3cc(Cl)ccc3C)CC1)O2 (configuration not stated) do in these assays?
HP1b chromo inh: 21%; JMJD2A Tudor: -24%; Sfp PPTase inh: inconclusive; BAZ2B block: -34%; G9a block: 45µM*

Results for COc1cc(C(=O)NNC(=O)c2ccc(F)cc2)ccc1OCC(=O)N1CCOCC1 ?
HP1b chromo inh: 40%; JMJD2A Tudor: 1%; BAZ2B block: -1%; G9a block: 41%[12.7 µM]

Results for O=C(COc1ccc(Cl)cc1)Nc1ccc(N2CCN(C(=O)c3ccco3)CC2)cc1 ?
HP1b chromo inh: -9%; JMJD2A Tudor: inconclusive; Sfp PPTase inh: 21%; BAZ2B block: inconclusive; G9a block: inconclusive

What do the screens show for `Cn1nccc1C(=O)Nc1ccc(OC(=O)c2ccnn2C)cc1`?
HP1b chromo inh: 32%; JMJD2A Tudor: -8%; Sfp PPTase inh: 12%; BAZ2B block: -6%; G9a block: 1.6µM*

Results for Cc1ccc(NS(=O)(=O)c2ccccc2[N+](=O)[O-])cc1S(=O)(=O)N1CCCCC1 ?
HP1b chromo inh: 16%[57 µM]; JMJD2A Tudor: -17%

How did CCOC(=O)N1CCN(C(=O)c2ccccc2NC(C)=O)CC1 do in these assays?
HP1b chromo inh: 13%; JMJD2A Tudor: -9%; Sfp PPTase inh: 1%; BAZ2B block: -8%

How did Nn1c(SCc2nc3ccccc3[nH]2)nnc1-c1ccccc1 do in these assays?
HP1b chromo inh: 27%; JMJD2A Tudor: 15%; Sfp PPTase inh: 11%; BAZ2B block: 2%; G9a block: 28%[59 µM]

What do the screens show for `Cc1cccc(CN2C(=O)/C(=C\c3ccc(C(=O)NCCCN4CCN(C)CC4)cc3)Oc3ccccc32)c1`?
Sfp PPTase inh: 50µM*; BAZ2B block: -8%[57.1 µM]; G9a block: inconclusive

Results for c1ccc2c3c([nH]c2c1)[C@@H]1[C@H]2CC[C@H]([C@H]4CCCN[C@H]42)N1CC3 ?
Sfp PPTase inh: 8%; G9a block: 10µM*

Results for COc1cc(C)c(CN2CCN(c3ncccn3)CC2)cc1C ?
HP1b chromo inh: inconclusive; JMJD2A Tudor: 50µM*

How did CC(=O)c1ccc(NC(=O)CN2C(=O)/C(=C/C=C/c3ccccc3)SC2=S)cc1 do in these assays?
HP1b chromo inh: 3%; JMJD2A Tudor: -19%; Sfp PPTase inh: -10%; BAZ2B block: -10%; G9a block: inconclusive

Results for CN(C)CCCNCCCNC(=O)c1ccccn1 ?
HP1b chromo inh: 7%; JMJD2A Tudor: 5%[11.4 µM]; Sfp PPTase inh: -6%; BAZ2B block: -2%; G9a block: inconclusive

What do the screens show for `NCCNC(=O)c1c(O)c2cccc3c2n(c1=O)CCC3`?
HP1b chromo inh: 50%; JMJD2A Tudor: -10%; Sfp PPTase inh: 6%; BAZ2B block: inconclusive

Results for Cc1ccc(/C=C2/C(=O)N(c3ccccc3)C(=S)N2C)o1 ?
HP1b chromo inh: inconclusive; JMJD2A Tudor: inconclusive; Sfp PPTase inh: 5µM*; BAZ2B block: inconclusive; G9a block: 8.9µM*

How did Cc1nc(NCCc2ccccc2)sc1C(=O)N(C)C do in these assays?
HP1b chromo inh: -17%; JMJD2A Tudor: -4%; Sfp PPTase inh: inconclusive; BAZ2B block: 6%; G9a block: 25µM*

How did CCOc1ccc(C(=O)NCc2cccnc2)cc1 do in these assays?
HP1b chromo inh: 28%; JMJD2A Tudor: -13%; Sfp PPTase inh: 13%; BAZ2B block: 6%; G9a block: -4%[59 µM]
